Holding throughout (assay): log2 ratio of Biotin-Ahx-Ub-VS probe labelling (fragment/DMSO); higher = less target engagement (more negative = stronger competition), active = hit call of the paper (q ≤ 0.05, log2 ratio ≤ -1)
What all share (settings): compound concentration: 200 uM; treatment time: 3 h

One test has as its target T1, USP19 (UniProt O94966).
T1 sequence (whole entry): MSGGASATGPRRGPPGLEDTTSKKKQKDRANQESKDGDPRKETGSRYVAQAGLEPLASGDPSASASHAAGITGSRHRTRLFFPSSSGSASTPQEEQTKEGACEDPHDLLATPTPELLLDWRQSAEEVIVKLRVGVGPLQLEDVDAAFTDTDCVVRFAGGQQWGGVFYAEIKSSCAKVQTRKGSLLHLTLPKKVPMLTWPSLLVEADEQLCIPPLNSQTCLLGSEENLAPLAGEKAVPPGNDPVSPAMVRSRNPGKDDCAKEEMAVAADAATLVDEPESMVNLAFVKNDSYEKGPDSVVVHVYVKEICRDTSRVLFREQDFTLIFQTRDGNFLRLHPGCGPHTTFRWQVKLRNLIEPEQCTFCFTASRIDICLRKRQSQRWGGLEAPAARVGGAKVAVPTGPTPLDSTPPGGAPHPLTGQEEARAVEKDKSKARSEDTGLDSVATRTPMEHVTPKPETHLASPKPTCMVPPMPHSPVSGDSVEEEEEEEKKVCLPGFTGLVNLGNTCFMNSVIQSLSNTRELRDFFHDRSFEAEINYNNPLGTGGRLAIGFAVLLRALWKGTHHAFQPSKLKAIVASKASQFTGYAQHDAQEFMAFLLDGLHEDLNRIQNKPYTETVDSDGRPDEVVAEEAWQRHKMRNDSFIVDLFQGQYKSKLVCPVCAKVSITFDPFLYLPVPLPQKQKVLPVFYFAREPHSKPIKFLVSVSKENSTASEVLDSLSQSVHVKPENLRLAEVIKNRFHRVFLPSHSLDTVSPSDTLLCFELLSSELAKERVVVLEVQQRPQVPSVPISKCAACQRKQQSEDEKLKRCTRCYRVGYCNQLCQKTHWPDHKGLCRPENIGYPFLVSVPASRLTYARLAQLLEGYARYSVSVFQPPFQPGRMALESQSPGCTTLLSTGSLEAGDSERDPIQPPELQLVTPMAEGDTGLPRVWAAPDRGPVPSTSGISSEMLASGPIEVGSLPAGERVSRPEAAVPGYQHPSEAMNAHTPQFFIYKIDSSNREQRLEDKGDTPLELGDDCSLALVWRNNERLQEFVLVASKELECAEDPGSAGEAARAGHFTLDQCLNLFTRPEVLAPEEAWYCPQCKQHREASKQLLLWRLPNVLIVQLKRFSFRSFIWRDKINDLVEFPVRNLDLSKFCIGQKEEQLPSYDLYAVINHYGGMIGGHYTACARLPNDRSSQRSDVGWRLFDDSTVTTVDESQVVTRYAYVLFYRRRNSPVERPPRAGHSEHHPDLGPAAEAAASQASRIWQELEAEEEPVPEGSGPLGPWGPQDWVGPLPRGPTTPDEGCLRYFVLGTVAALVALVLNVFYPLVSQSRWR
An outline of the steps:
(§1)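 Labelled DUBs from HEK293T lysate were NeutrAvidin-enriched, digested with LysC and trypsin, and run by diaPASEF LC-MS/MS. Before that, each 495 µg sample in Tris/CHAPS/IGEPAL buffer with protease inhibitors was treated in triplicate with fragment at 200 µM or vehicle for 3 h, then with Biotin-Ahx-Ub-VS at 0.5 µM final for 1 h. Values are average log2 ratios of fragment over vehicle by unpaired t-test, based on global-median-normalised Spectronaut label-free quantities from proteins with ≥2 unique peptides.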

Another test deals with T2, USP22 (UniProt Q9UPT9).
T2 sequence (whole entry): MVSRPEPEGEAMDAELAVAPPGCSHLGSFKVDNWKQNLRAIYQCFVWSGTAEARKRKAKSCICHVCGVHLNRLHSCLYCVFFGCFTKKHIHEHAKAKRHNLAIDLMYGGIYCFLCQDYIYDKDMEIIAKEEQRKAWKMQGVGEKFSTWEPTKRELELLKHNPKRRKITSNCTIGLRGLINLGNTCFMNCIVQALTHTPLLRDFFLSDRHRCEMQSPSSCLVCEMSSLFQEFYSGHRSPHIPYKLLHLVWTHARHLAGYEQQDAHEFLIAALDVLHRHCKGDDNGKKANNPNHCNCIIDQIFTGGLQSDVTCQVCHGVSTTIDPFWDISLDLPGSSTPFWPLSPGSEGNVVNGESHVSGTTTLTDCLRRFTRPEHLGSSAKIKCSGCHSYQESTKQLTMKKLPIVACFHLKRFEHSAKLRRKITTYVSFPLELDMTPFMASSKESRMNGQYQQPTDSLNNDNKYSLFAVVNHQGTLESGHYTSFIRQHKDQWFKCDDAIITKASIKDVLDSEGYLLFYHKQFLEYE
An outline of the steps:
as §1

The target of the next test is USP24 (UniProt Q9UPU5). An outline of the steps:
as §1

Another test concerns the target T3, USP25 (UniProt Q9UHP3).
T3 sequence (whole entry): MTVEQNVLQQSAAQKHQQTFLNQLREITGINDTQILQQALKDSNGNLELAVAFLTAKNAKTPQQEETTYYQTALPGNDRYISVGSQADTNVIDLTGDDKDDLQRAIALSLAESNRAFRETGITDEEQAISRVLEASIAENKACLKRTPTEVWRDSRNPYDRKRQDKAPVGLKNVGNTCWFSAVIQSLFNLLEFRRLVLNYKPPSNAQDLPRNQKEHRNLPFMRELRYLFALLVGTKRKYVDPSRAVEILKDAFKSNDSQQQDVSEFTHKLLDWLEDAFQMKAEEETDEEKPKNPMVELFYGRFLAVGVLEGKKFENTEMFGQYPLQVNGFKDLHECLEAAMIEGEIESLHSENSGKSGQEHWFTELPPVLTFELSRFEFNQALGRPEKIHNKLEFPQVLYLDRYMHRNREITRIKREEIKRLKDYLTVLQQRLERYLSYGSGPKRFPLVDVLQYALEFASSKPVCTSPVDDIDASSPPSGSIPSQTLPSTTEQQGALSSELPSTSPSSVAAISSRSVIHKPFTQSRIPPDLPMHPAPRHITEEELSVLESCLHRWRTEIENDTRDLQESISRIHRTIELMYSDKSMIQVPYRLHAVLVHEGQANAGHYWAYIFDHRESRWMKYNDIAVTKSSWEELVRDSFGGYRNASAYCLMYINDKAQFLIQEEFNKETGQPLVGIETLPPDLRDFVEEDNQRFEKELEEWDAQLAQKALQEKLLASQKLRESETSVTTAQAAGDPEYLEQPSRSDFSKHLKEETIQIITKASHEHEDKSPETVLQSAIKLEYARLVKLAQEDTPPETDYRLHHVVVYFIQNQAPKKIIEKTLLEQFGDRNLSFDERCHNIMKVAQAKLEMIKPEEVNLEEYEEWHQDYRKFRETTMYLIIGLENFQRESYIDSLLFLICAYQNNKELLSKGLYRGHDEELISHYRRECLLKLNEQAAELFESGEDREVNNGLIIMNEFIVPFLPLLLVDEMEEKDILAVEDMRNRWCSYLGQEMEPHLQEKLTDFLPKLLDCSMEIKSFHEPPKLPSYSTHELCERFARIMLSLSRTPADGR
A digest of the protocol: as §1

The next test has as its target T4, USP28 (UniProt Q96RU2).
T4 sequence (whole entry): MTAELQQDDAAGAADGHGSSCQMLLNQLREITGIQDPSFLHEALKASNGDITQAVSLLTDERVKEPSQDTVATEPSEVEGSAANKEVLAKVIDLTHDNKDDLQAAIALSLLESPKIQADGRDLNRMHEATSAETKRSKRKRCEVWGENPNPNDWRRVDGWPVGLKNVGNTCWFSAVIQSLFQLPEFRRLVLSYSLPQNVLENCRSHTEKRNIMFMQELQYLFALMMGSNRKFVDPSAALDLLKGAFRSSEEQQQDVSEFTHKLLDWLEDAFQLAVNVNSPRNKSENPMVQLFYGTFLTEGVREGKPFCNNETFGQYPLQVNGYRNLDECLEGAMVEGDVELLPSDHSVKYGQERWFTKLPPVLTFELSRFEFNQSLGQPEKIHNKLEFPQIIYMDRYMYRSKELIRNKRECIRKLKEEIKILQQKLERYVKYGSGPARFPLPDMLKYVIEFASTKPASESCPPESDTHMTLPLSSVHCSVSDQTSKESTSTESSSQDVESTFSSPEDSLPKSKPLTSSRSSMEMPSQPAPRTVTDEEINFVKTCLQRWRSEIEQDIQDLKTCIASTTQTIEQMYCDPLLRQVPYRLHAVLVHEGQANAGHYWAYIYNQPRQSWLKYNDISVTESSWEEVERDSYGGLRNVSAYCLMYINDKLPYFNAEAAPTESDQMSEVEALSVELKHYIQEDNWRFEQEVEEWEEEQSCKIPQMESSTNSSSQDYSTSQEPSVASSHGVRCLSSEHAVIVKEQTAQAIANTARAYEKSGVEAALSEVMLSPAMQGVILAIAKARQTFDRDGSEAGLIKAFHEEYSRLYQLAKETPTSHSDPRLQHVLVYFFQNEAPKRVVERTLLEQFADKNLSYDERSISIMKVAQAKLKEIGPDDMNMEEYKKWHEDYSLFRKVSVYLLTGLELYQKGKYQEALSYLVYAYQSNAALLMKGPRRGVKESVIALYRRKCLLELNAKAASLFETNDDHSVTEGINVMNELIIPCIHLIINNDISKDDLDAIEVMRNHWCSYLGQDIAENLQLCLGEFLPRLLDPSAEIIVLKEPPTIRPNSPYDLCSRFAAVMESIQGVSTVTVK
A digest of the protocol: as §1

A number with no mark means an inactive call.

Sequence of USP24 (Q9UPU5 whole entry): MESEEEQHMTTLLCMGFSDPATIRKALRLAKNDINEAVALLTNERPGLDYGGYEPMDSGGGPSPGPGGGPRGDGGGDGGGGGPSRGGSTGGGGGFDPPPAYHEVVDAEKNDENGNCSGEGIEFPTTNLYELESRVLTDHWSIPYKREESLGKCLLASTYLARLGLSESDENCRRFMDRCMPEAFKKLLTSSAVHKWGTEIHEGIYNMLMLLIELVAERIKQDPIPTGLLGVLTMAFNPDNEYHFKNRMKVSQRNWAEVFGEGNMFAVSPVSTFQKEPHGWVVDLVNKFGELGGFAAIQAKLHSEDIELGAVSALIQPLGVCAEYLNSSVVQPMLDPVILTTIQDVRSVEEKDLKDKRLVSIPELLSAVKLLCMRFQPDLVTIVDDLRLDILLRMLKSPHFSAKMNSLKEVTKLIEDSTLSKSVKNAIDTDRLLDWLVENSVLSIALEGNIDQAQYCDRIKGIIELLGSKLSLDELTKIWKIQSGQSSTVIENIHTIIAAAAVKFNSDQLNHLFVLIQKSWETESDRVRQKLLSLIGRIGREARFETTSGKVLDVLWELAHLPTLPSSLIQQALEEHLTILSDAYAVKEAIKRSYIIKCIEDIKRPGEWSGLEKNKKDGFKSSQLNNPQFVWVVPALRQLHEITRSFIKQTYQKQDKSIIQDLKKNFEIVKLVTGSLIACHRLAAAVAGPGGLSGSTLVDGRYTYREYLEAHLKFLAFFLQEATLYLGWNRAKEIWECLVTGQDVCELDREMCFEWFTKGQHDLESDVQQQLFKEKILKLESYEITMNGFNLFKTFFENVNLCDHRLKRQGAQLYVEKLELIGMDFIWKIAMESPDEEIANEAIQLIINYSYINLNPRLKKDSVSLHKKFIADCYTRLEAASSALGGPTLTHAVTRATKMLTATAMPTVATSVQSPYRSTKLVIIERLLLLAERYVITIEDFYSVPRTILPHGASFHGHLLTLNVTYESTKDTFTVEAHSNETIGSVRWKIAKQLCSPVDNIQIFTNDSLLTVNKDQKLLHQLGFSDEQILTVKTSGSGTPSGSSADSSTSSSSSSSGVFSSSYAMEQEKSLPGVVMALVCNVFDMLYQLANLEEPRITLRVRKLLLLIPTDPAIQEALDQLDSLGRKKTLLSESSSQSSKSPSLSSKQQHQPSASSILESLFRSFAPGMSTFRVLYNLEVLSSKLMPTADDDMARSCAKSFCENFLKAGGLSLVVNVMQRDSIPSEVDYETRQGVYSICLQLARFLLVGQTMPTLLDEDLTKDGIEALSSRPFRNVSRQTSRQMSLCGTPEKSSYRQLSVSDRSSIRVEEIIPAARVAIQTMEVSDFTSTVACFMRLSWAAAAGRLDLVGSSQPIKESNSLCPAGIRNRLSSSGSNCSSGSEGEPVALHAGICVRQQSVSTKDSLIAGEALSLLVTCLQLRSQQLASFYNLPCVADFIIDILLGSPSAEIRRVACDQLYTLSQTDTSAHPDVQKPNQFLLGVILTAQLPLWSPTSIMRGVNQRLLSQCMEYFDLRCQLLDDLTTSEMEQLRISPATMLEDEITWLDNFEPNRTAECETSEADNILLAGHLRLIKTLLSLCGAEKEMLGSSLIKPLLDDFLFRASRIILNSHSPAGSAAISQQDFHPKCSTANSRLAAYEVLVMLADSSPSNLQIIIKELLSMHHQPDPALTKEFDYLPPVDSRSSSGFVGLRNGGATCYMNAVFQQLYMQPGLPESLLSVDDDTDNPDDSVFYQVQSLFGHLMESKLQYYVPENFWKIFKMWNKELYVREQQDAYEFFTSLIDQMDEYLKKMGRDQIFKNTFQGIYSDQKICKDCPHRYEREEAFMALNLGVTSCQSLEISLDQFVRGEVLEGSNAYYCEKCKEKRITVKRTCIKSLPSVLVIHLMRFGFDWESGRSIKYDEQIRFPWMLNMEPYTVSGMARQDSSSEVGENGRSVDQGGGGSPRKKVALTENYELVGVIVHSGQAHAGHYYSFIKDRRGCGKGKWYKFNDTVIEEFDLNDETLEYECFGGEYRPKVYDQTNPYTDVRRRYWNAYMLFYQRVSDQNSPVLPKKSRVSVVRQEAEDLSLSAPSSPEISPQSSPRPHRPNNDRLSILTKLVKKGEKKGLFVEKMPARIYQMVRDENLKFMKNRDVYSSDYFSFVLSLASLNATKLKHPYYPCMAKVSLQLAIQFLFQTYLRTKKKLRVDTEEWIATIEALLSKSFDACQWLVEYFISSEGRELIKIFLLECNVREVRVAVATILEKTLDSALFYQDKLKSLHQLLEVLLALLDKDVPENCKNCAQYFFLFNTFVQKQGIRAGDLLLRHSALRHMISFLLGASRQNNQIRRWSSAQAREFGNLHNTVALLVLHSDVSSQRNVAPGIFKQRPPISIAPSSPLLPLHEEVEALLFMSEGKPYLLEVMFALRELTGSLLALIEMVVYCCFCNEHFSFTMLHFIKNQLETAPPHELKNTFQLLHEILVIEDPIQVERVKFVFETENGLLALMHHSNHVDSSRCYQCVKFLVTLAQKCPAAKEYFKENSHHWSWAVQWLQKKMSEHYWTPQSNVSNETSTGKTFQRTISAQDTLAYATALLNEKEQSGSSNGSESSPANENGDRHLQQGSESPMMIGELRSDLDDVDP

Regarding `Cc1conc1C1CN(C(=O)CCl)C1`, the “log2 ratio of Biotin-Ahx-Ub-VS probe labelling” value is -1.19 (active) with USP19; -0.421 in the test with USP22; -1.11 (active) with USP24; -0.81 with USP25; -1.16 (active) with USP28.

The record behind these values is the supplement of paper PMC11732987, “Enantioselective OTUD7B fragment discovery through chemoproteomics screening and high-throughput optimisation” (Communications Chemistry, 2025).
